# Results from article PMC8384837, “Expanding the binding specificity for RNA recognition by a PUF domain”.
# Key:
# Assay in all cases: yeast three-hybrid, YBZ-1, SC-Leu-His + 0.5 mM 3-AT, 4 days
# Conditions in all cases: tags: N-Gal4 AD-HA kept; label: inside an RPR1-promoter hybrid RNA with tandem MS2 sites; ssRNA
# [1] = molecular target: PUM1 PUF domain R8-SFR (Homo sapiens, UniProt Q14671 828-1176, N1122S;Y1123F;Q1126R)
# Procedure, shortened: (§1)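 A centromeric plasmid in strain YBZ-1 co-expressed Pumilio-1 PUF domain libraries, randomized at the three base-contacting residues of each repeat, with matching RNA elements; the strain carries a LexA–MS2 coat fusion and a HIS3 reporter. After four days on SC-Leu (input) or SC-Leu-His + 0.5 mM 3-AT (selection), the repeat regions were PCR-amplified and Illumina-sequenced. The interaction score is the log change in variant frequency from input to selection, using log2 and a pseudocount of 1 where absent.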
# [2] = molecular target: PUM1 PUF domain R5-KFG (Homo sapiens, UniProt Q14671 828-1176, C1007K;R1008F;Q1011G)
# Procedure, shortened: as §1
# [3] = molecular target: PUM1 PUF domain R5-ERS (Homo sapiens, UniProt Q14671 828-1176, C1007E;Q1011S)
# Procedure, shortened: as §1
# [4] = molecular target: PUM1 PUF domain R5-DWG (Homo sapiens, UniProt Q14671 828-1176, C1007D;R1008W;Q1011G)
# Procedure, shortened: as §1
# [5] = molecular target: PUM1 PUF domain R7-NTG (Homo sapiens, UniProt Q14671 828-1176, S1079N;N1080T;E1083G)
# Procedure, shortened: as §1
# [6] = molecular target: PUM1 PUF domain R3-MRE (Homo sapiens, UniProt Q14671 828-1176, C935M;Q939E)
# Procedure, shortened: as §1
# [7] = molecular target: PUM1 PUF domain R1-GFR (Homo sapiens, UniProt Q14671 828-1176, S863G;R864F;Q867R)
# Procedure, shortened: as §1
# [8] = molecular target: PUM1 PUF domain R1-KMS (Homo sapiens, UniProt Q14671 828-1176, S863K;R864M;Q867S)
# Procedure, shortened: as §1
# [9] = molecular target: PUM1 PUF domain R1-KGA (Homo sapiens, UniProt Q14671 828-1176, S863K;R864G;Q867A)
# Procedure, shortened: as §1
# [10] = molecular target: PUM1 PUF domain R8-IWK (Homo sapiens, UniProt Q14671 828-1176, N1122I;Y1123W;Q1126K)
# Procedure, shortened: as §1
# Chain of PUM1 PUF domain R5-ERS (Q14671 828-1176 C1007E/Q1011S): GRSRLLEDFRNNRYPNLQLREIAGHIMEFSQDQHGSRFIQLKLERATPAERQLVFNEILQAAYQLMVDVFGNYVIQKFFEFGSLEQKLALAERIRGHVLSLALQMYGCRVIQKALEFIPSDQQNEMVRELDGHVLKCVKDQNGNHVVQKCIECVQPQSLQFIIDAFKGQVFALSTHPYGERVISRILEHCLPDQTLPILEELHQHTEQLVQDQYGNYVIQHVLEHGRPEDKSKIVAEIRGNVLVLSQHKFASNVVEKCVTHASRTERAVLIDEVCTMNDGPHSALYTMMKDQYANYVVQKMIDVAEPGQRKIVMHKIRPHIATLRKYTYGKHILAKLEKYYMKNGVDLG
# Chain of PUM1 PUF domain R5-KFG (Q14671 828-1176 C1007K/R1008F/Q1011G): as the sequence (Q14671 828-1176 C1007E/Q1011S) above, with E180K, R181F, S184G counted along it
# Chain of PUM1 PUF domain R5-DWG (Q14671 828-1176 C1007D/R1008W/Q1011G): as the sequence (Q14671 828-1176 C1007E/Q1011S) above, with E180D, R181W, S184G counted along it
# Chain of PUM1 PUF domain R1-GFR (Q14671 828-1176 S863G/R864F/Q867R): as the sequence (Q14671 828-1176 C1007E/Q1011S) above, with S36G, R37F, Q40R, E180C, S184Q counted along it
# Chain of PUM1 PUF domain R8-SFR (Q14671 828-1176 N1122S/Y1123F/Q1126R): as the sequence (Q14671 828-1176 C1007E/Q1011S) above, with E180C, S184Q, N295S, Y296F, Q299R counted along it
# Chain of PUM1 PUF domain R3-MRE (Q14671 828-1176 C935M/Q939E): as the sequence (Q14671 828-1176 C1007E/Q1011S) above, with C108M, Q112E, E180C, S184Q counted along it
# Chain of PUM1 PUF domain R1-KGA (Q14671 828-1176 S863K/R864G/Q867A): as the sequence (Q14671 828-1176 C1007E/Q1011S) above, with S36K, R37G, Q40A, E180C, S184Q counted along it
# Chain of PUM1 PUF domain R8-IWK (Q14671 828-1176 N1122I/Y1123W/Q1126K): as the sequence (Q14671 828-1176 C1007E/Q1011S) above, with E180C, S184Q, N295I, Y296W, Q299K counted along it
# Chain of PUM1 PUF domain R1-KMS (Q14671 828-1176 S863K/R864M/Q867S): as the sequence (Q14671 828-1176 C1007E/Q1011S) above, with S36K, R37M, Q40S, E180C, S184Q counted along it
# Chain of PUM1 PUF domain R7-NTG (Q14671 828-1176 S1079N/N1080T/E1083G): as the sequence (Q14671 828-1176 C1007E/Q1011S) above, with E180C, S184Q, S252N, N253T, E256G counted along it
sequence,measurement,setting,value
GGCUAGAACUAGUGGAUCCCCCGGCGCCCGGCGGCUCGAGCCCGGGUAAGUGUAAAUAGUCUGCAUGCCGCCGGGCGCCAUGCCUGCAGGUCGACUCUAGAAAACAUG,binding signal,[1],5.31 log2 enrichment (interaction score)
same,binding signal,[2],3.88 log2 enrichment (interaction score)
same,binding signal,[3],3.92 log2 enrichment (interaction score)
same,binding signal,[4],2.74 log2 enrichment (interaction score)
GGCUAGAACUAGUGGAUCCCCCGGCGCCCGGCGGCUCGAGCCCGGGUAAGUUUAAAUAGUCUGCAUGCCGCCGGGCGCCAUGCCUGCAGGUCGACUCUAGAAAACAUG,binding signal,[5],5.69 log2 enrichment (interaction score)
GGCUAGAACUAGUGGAUCCCCCGGCGCCCGGCGGCUCGAGCCCGGGUAAGCGUAAAUAGUCUGCAUGCCGCCGGGCGCCAUGCCUGCAGGUCGACUCUAGAAAACAUG,binding signal,[1],4.79 log2 enrichment (interaction score)
GGCUAGAACUAGUGGAUCCCCCGGCGCCCGGCGGCUCGAGCCCGGGUAAGUGUAAUUAGUCUGCAUGCCGCCGGGCGCCAUGCCUGCAGGUCGACUCUAGAAAACAUG,binding signal,[6],0.23 log2 enrichment (interaction score)
GGCUAGAACUAGUGGAUCCCCCGGCGCCCGGCGGCUCGAGCCCGGGUAAGUGUCAAUAGUCUGCAUGCCGCCGGGCGCCAUGCCUGCAGGUCGACUCUAGAAAACAUG,binding signal,[2],5.1 log2 enrichment (interaction score)
same,binding signal,[3],0.61 log2 enrichment (interaction score)
same,binding signal,[4],2.09 log2 enrichment (interaction score)
GGCUAGAACUAGUGGAUCCCCCGGCGCCCGGCGGCUCGAGCCCGGGUAAGUGUUAAUAGUCUGCAUGCCGCCGGGCGCCAUGCCUGCAGGUCGACUCUAGAAAACAUG,binding signal,[2],5.35 log2 enrichment (interaction score)
same,binding signal,[4],5.02 log2 enrichment (interaction score)
GGCUAGAACUAGUGGAUCCCCCGGCGCCCGGCGGCUCGAGCCCGGGUAAGUGUAAAUUGUCUGCAUGCCGCCGGGCGCCAUGCCUGCAGGUCGACUCUAGAAAACAUG,binding signal,[7],2.65 log2 enrichment (interaction score)
same,binding signal,[8],3.69 log2 enrichment (interaction score)
same,binding signal,[9],3.21 log2 enrichment (interaction score)
GGCUAGAACUAGUGGAUCCCCCGGCGCCCGGCGGCUCGAGCCCGGGUAAGUGUGAAUAGUCUGCAUGCCGCCGGGCGCCAUGCCUGCAGGUCGACUCUAGAAAACAUG,binding signal,[3],2.69 log2 enrichment (interaction score)
same,binding signal,[4],4.74 log2 enrichment (interaction score)
GGCUAGAACUAGUGGAUCCCCCGGCGCCCGGCGGCUCGAGCCCGGGUAAGUGUAAAUCGUCUGCAUGCCGCCGGGCGCCAUGCCUGCAGGUCGACUCUAGAAAACAUG,binding signal,[7],5.46 log2 enrichment (interaction score)
same,binding signal,[9],3.08 log2 enrichment (interaction score)
GGCUAGAACUAGUGGAUCCCCCGGCGCCCGGCGGCUCGAGCCCGGGUAAGUGUAAGUAGUCUGCAUGCCGCCGGGCGCCAUGCCUGCAGGUCGACUCUAGAAAACAUG,binding signal,[6],5.14 log2 enrichment (interaction score)
GGCUAGAACUAGUGGAUCCCCCGGCGCCCGGCGGCUCGAGCCCGGGUAAGGGUAAAUAGUCUGCAUGCCGCCGGGCGCCAUGCCUGCAGGUCGACUCUAGAAAACAUG,binding signal,[10],2.04 log2 enrichment (interaction score)
